Screening results from PubChem.
The entries come from a sample that favours hits as a whole.
Pf apPOL block – Pf-apPOL DNA polymerase inhibition; Recombinant Pf-apPOL, molecular beacon fluorescence, 1.5 h; inhibition, % at 10 µM; 210,000 compounds, 0.25% hits; AID 1794808
mHTT CaM bind – inhibitors of human mutant huntingtin-calmodulin interaction; P42858; AlphaScreen His-mHTT/GST-CaM binding, luminescence; inhibition, % at 15 µM; 190,000 compounds, 3.6% hits;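 also: 0% = both proteins with DMSO and 100% = one protein alone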
Target sequence (P42858 whole entry, looked up, stated change not applied): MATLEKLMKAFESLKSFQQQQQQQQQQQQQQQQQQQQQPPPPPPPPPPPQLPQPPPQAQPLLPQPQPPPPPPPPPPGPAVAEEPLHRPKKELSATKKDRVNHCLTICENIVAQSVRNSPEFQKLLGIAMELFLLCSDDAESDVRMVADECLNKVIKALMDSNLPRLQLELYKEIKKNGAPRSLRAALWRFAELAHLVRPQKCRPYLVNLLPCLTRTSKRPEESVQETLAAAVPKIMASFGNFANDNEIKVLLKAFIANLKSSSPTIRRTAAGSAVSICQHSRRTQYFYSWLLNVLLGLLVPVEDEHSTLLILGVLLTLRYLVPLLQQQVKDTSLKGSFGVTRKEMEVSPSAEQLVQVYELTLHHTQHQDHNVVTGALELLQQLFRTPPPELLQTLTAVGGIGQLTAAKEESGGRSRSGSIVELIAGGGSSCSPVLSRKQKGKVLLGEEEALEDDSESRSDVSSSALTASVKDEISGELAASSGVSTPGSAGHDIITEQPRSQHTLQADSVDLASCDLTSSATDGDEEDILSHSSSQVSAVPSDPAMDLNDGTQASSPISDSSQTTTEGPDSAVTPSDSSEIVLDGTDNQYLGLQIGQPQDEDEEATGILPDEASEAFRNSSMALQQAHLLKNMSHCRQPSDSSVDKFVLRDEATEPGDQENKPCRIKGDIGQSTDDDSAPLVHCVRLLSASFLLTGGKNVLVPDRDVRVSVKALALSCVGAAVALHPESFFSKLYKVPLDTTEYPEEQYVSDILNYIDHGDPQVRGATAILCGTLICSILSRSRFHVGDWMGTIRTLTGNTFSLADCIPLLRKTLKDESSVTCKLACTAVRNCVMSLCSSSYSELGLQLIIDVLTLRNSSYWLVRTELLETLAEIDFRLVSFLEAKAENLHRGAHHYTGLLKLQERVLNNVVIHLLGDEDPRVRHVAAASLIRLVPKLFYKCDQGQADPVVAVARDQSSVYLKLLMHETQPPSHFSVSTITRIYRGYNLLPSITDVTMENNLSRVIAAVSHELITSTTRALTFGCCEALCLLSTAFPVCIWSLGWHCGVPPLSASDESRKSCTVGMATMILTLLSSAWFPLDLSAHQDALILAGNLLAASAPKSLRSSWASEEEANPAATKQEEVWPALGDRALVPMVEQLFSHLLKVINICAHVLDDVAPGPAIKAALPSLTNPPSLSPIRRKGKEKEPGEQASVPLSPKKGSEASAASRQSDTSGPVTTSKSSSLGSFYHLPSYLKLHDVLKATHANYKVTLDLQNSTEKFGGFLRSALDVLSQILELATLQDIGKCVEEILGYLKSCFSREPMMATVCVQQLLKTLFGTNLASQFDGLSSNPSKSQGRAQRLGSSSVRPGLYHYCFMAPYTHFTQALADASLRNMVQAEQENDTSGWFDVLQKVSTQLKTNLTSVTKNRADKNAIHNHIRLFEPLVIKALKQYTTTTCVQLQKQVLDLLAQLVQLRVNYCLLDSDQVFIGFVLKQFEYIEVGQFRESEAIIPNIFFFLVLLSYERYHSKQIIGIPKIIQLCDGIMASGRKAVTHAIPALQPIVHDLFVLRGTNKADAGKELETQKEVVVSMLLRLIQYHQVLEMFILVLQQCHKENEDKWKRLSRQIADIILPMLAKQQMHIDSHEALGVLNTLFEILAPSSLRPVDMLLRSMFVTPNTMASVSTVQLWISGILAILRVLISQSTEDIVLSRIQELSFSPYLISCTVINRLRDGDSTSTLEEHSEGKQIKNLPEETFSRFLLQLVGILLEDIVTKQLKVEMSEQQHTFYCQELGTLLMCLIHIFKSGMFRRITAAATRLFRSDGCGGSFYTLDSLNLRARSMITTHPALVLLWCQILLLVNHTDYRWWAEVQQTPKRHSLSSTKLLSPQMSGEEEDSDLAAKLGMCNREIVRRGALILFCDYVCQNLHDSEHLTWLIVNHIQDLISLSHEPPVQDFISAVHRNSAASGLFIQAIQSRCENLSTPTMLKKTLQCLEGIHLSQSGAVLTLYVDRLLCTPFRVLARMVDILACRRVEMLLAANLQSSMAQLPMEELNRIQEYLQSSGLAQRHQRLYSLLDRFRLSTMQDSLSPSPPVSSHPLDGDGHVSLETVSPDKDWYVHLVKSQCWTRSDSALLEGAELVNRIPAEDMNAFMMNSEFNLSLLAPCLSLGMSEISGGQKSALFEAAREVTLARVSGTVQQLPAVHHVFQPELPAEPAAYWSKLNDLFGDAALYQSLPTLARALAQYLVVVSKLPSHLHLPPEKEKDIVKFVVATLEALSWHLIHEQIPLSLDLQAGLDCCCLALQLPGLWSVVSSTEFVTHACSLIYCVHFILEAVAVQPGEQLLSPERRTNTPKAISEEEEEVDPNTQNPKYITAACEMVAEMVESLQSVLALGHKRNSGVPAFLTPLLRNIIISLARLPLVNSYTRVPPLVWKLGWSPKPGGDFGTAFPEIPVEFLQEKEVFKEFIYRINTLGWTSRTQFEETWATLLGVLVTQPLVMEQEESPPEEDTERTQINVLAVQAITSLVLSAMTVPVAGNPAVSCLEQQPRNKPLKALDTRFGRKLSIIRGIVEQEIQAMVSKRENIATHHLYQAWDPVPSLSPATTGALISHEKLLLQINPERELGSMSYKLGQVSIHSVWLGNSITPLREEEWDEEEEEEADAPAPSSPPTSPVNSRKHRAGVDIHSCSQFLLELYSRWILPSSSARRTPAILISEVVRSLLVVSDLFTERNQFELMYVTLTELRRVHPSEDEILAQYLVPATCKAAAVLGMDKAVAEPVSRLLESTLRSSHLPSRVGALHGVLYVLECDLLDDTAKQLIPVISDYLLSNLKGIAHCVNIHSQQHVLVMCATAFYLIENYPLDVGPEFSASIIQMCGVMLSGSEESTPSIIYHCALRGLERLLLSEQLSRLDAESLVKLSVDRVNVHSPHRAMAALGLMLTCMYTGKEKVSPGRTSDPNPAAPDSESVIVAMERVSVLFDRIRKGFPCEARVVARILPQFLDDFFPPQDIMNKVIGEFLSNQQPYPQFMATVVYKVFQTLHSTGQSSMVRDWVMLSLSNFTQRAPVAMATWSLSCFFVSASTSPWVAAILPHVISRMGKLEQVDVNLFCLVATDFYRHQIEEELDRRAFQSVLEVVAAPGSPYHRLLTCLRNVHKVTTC
Starred values were filed as active, the others as inactive; . = not tested or not shown. Rule as the data show it: active = inhibition above about 50%; inactive = the rest.

SMILES | Pf apPOL block | mHTT CaM bind
Cc1cc(C)c(C(=O)N2CCC(CC(=O)NCc3ccc(Cl)cc3)CC2)[nH]1 | -2 | -6
O=C(NCc1ccco1)Nc1ccccc1 | 0 | -2
COCOCCn1cc(CN2CCS(=O)(=O)N(Cc3ccc(-c4ccc(C)cc4)cc3)C(C(C)C)C2=O)nn1 (stereo unspecified) | -12 | 10
O=c1oc2c(-c3ccc(Br)cc3)cc(O)cc2s1 | 5 | 34
O=C(CS(=O)(=O)c1cn(Cc2cccc(F)c2)c2ccccc12)N1CCCCCC1 | 0 | 16
c1ccc(-c2cnc(-c3cccc4ccccc34)o2)cc1 | . | -27
O=C(Nc1ccc(S(=O)(=O)Nc2ccccc2)cc1)c1ccc([N+](=O)[O-])cc1 | 0 | -7
COc1cccc(N2CCN(C(=O)c3ccc4c(c3)NC(=O)C3CCCCN43)CC2)c1 (stereo unspecified) | 2 | 30
O=C(O)CN(CC(=O)O)CC(=O)O | -6 | 26
Cc1ccc(N=Cc2cc3c(cc2[N+](=O)[O-])OCO3)c(C)c1 | 2 | 76*
COc1cc2cc(C3CC(c4ccccc4)=NN3C(C)=O)c(Cl)nc2cc1OC (stereo unspecified) | -3 | 0
COc1ccc(NC(=O)[C@@H]2CC=C[C@@H]3CCN(Cc4ccccc4)C(=O)[C@@H]32)cc1 | -4 | 2
O=C(CCCOc1ccc(Cl)cc1Cl)N1CCN(c2ccc(F)cc2)CC1 | 9 | 76*
Cc1onc(-c2ccccc2Cl)c1C(=O)Nc1cccc(-c2cn3cccnc3n2)c1 | -6 | 16
COc1cccc(-c2cc(C3CCN(C(=O)Nc4ccc(SC)cc4)CC3)[nH]n2)c1 | 4 | 28
COc1cccc(NC(=O)N2CCN(C)c3ccccc32)c1 | 0 | 53*
COc1ccc(OC)c(/C=C2N=C(/C=C/c3ccc(Cl)cc3Cl)OC/2=O)c1 | -8 | 4
Cc1cccc(NC(=O)CSc2nnc(N)s2)c1C | -27 | -3
CCc1ccc(S(=O)(=O)N=C2C=CC(=O)c3ccccc32)cc1 | -2 | 93*
COc1cc(/C=C/c2nc3ccccc3c(=O)n2-c2ccccc2[N+](=O)[O-])ccc1O | 5 | 50*
Oc1ccc(C2CC3CCC2C3)cc1O (stereo unspecified) | -2 | 54*
CC(=NNc1c(Cl)cc(Cl)cc1Cl)c1c(O)cc(C)oc1=O | -4 | .
Cc1c(CCCN)c2ccccc2n1-c1ccccc1 | -6 | 50*
COc1ccc(C=Nc2ccc(Nc3ccccc3)cc2)cc1O | -57 | 87*
CNC(=O)c1cc2c(=O)n3cccc(C)c3nc2n(CCN2CCOCC2)c1=N | -7 | 1
SMILES | Pf apPOL block | mHTT CaM bind
COc1ccc(C2CC(c3ccc(F)cc3)=NN2C(=O)CN2CCC(C)CC2)cc1 (stereo unspecified) | -3 | 24
CCN1c2cc(C)ccc2-n2cccc2C12CCN(C(=O)NCc1ccc(F)cc1)CC2 | 2 | 93*
C=CCc1ccccc1OCC(O)CN1CCN(c2ccccc2)CC1 (stereo unspecified) | -1 | 74*
COc1ccc(Cl)cc1CN1CCN(c2ccc(N3C(=O)CC(C)C3=O)cc2[N+](=O)[O-])CC1 (stereo unspecified) | -17 | 73*
CC(C)(C)N=C1Nc2ncccc2NC12CCN(C(=O)c1cc(-c3cccs3)[nH]n1)CC2 | -3 | 57*
CC1CCN(c2nnc(C(=O)NCc3ccccn3)c3ccccc23)CC1 | -6 | 36
Cc1nc(-c2cccc(-c3noc(-c4ccccc4)n3)c2)cs1 | 0 | -14
O=C(Nc1cccc(F)c1)c1ccc(N2CCC(NCc3ccccc3O)C2)nc1 (stereo unspecified) | -2 | 9
Cc1ccc(C)c(C(=O)N2CCc3c(c(-c4nc(-c5cccc(F)c5)no4)nn3C)C2)c1 | -3 | -6
COc1ccc(-c2nn(Cc3ccccc3F)c(=O)c3nc(C)sc23)cc1OC | -8 | 65*
c1ccc(CNc2ccc3cn[nH]c3c2)cc1 | 0 | 82*
Cc1nn(-c2ccccc2)nc1C(=O)ON1C(=O)C2C3C=CC(O3)C2C1=O (stereo unspecified) | -72 | .
Cc1cccc(-c2cc(N3CCN(C(=O)Nc4ccccc4)CC3)ncn2)c1 | 4 | 23
Cc1ccc(-n2sc(=O)n(Cc3ccc(F)cc3)c2=O)cc1 | 2 | .
COc1ccc(C2CC(c3cccc(C)c3)n3nc(N)nc3N2)cc1 (stereo unspecified) | -1 | 0
Cc1nc([N+](=O)[O-])c2n1CC(c1ccccc1)=NN2c1ccc([N+](=O)[O-])cc1 | -4 | 58*
O=C(Nc1c2c(nn1-c1ccc(F)cc1)CSC2)c1ccco1 | -7 | 79*
CCC(CC)C(=O)N1CCc2c(c(C(=O)NCc3ccc(F)cc3)nn2C)C1 | -8 | 58*
CC(C)N1CCN(C(=O)C2CCN(c3cncnc3N3CCOCC3)CC2)CC1 | 0 | -6
